Drawing on PubChem BioAssay (EPA / NIEHS), this text covers outcome and AC50 for four compounds.

The structures appear in SMILES notation. Calls of active or inactive are those of the source. How the source made its calls: active means hit-call score of the fitted dose curve at least 0.9, where 1 is the maximum; inactive means score below 0.9.

A short description of assay [1]: ATG_M_61_CIS: Attagene CIS-FACTORIAL HepG2 Assay for M61 Transcription Factor (Internal Marker) (AID 2282937). As to conditions: HepG2 Attagene CIS-FACTORIAL M61 internal marker reporter; actives raise or lower the signal. The method in brief:
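Readout is reporter mRNA by RT-PCR, fluorescent primer extension and capillary electrophoresis, with gain or loss fitted relative to DMSO. Transfected HepG2 cells carrying endogenous-TF-driven cis reporters were exposed to chemicals for 24 hours.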

Assay [2] is described as follows: ATG_EGR_CIS: Attagene CIS-FACTORIAL HepG2 Assay for human Early Growth Response 1 (EGR1) (AID 2282938). As to conditions: HepG2 Attagene CIS-FACTORIAL EGR reporter mRNA; actives raise or lower the signal. The method in brief:
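After 24 h compound exposure, RNA from reporter-transfected HepG2 cells was reverse-transcribed, PCR-amplified, fluorescently labelled and resolved by capillary electrophoresis. EGR1 reporter transcript changes, up or down, were fitted against DMSO, reflecting endogenous transcription-factor activity.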

Assay [3] in a line: ATG_M_19_CIS: Attagene CIS-FACTORIAL HepG2 Assay for M19 Transcription Factor (Internal Marker) (AID 2282939). As to conditions: HepG2 Attagene CIS-FACTORIAL M19 internal marker reporter; actives raise or lower the signal. The gist of the method:
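Chemical-treated HepG2 (24 h) with MRTU constructs; reporter transcripts detected by fluorescent RT-PCR fragment analysis on capillary electrophoresis. Internal background marker, DMSO as baseline.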

The nature of assay [4]: ATG_ERE_CIS: Attagene CIS-FACTORIAL HepG2 Assay for Estrogen Response Element (ERE) (AID 2282940). The conditions noted are these: HepG2 ERE cis-reporter, Attagene RNA transcript; actives raise or lower the signal. The gist of the method:
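Human liver cells (HepG2) bearing transiently transfected, promoter-regulated reporter units were exposed 24 h. Reporter mRNA induction was detected by capillary electrophoresis of labelled RT-PCR products and fitted bidirectionally to DMSO.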

Assay [5] in a line: ATG_Ets_CIS: Attagene CIS-FACTORIAL HepG2 Assay for human Erythroblast Transformation Specific (ETS) (AID 2282941). As to conditions: HepG2 ETS cis-reporter transcription, actives raise or lower the signal. The gist of the method:
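Endogenous transcription factor activity read as reporter mRNA via RT-PCR and capillary electrophoresis, with gain or loss fitted bidirectionally against DMSO. Human HepG2 liver cells, transiently transfected CIS reporter constructs, 24 h exposure.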

Assay [6] has as its target Hepatocyte nuclear factor 3-beta (Homo sapiens) (UniProt Q9Y261). Briefly: ATG_FoxA2_CIS: Attagene CIS-FACTORIAL HepG2 Assay for human Forkhead box A2 (FOXA2) (AID 2282942). The conditions noted are these: HepG2 cis-reporter transcription factor activity, 24 h; actives raise or lower the signal. The method in brief: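 Endogenous transcription factor activity is captured via cis-element-driven reporter transcripts in transfected HepG2. Total RNA taken at 24 h post-dosing; labelled RT-PCR products resolved by capillary electrophoresis. Gain or loss fitted versus DMSO.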

Assay [7] can be described thus: ATG_FoxO_CIS: Attagene CIS-FACTORIAL HepG2 Assay for human Forkhead box O (FoxO) (AID 2282943). The conditions noted are these: HepG2 Attagene cis-reporter, FoxO element, mRNA; actives raise or lower the signal. The method in brief:
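HepG2 cells transiently transfected with cis-element-driven reporter units report endogenous FoxO activity. After 24 h chemical exposure, reporter mRNA quantified by RT-PCR, fluorescent labeling, HpaI digestion and capillary electrophoresis; bidirectional fit versus DMSO.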

The nature of assay [8]: ATG_GATA_CIS: Attagene CIS-FACTORIAL HepG2 Assay for human GATA Binding Protein (AID 2282944). As to conditions: HepG2 GATA cis-element reporter, Attagene multiplex mRNA; actives raise or lower the signal. The gist of the method:
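Transfected cis-reporter HepG2 cells were treated with chemicals for 24 hours. Total RNA was then converted to cDNA, amplified with reporter-specific primers and analysed by fluorescent capillary electrophoresis, using DMSO-treated wells as baseline.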

Assay [9] in a line: ATG_GLI_CIS: Attagene CIS-FACTORIAL HepG2 Assay for human Zinc Finger Protein GLI1 (AID 2282945). The conditions noted are these: HepG2, Attagene cis-factorial reporter mRNA, GLI element; actives raise or lower the signal. The method in brief: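 Transiently transfected HepG2 cells report endogenous transcription factor activity via cis-element-driven reporter units. After 24 h compound exposure, reporter mRNA was measured by RT-PCR with capillary electrophoresis; bidirectional fitting against DMSO baseline.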

Assay [10] can be described thus: ATG_GRE_CIS: Attagene CIS-FACTORIAL HepG2 Assay for human Glucocorticoid Response Elements (GRE) (AID 2282947). As to conditions: HepG2 GRE cis-reporter, Attagene multiplex mRNA; actives raise or lower the signal. The method in brief: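 Read-out: fluorescent reporter-transcript fragments separated by capillary electrophoresis after RT-PCR. Transiently transfected HepG2 cells carrying cis-element-driven reporter units were dosed for 24 h; gain or loss of signal fitted against DMSO control.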

A short description of assay [11]: ATG_M_32_CIS: Attagene CIS-FACTORIAL HepG2 Assay for M32 Transcription Factor (Internal Marker) (AID 2282949).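 Further: background control marker of the multiplexed CIS panel rather than a real target.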 The conditions noted are these: HepG2 Attagene cis-factorial M32 reporter, mRNA; actives raise or lower the signal. The gist of the method:
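Using DMSO as baseline, bidirectional curve fits were applied to reporter mRNA signals. These came from transiently transfected HepG2 cells exposed for 24 h, with RNA analysed by RT-PCR, FAM primer extension, HpaI digestion and CE.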

Assay [12] in a line: ATG_M_06_CIS: Attagene CIS-FACTORIAL HepG2 Assay for M06 Transcription Factor (Internal Marker) (AID 2282950). As to conditions: HepG2 Attagene CIS-FACTORIAL M06 internal marker reporter; actives raise or lower the signal. The gist of the method:
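Cells (HepG2, transiently carrying cis-driven reporter units) receive chemical for 24 h before RNA isolation. Reporter cDNA is PCR-amplified, FAM-labelled by primer extension, HpaI-digested and sized on a capillary analyser.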

In assay [13] the target is Hypoxia-inducible factor 1-alpha (Homo sapiens) (UniProt Q16665). The experiment in a line: ATG_HIF1a_CIS: Attagene CIS-FACTORIAL HepG2 Assay for human Hypoxia Inducible Factor 1 (HIF1A) (AID 2282951). The conditions noted are these: HepG2 Attagene cis-factorial HIF1a reporter transcription; actives raise or lower the signal. The gist of the method:
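Activity is fitted in both directions relative to DMSO. Reporter transcripts are read by RT-PCR, fluorescent primer extension and capillary electrophoresis after 24 h chemical treatment. The cells are HepG2 carrying transiently transfected cis-element-driven reporter units responding to endogenous factors.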

The target in assay [14] is Hepatocyte nuclear factor 6 (Homo sapiens) (UniProt Q9UBC0). Briefly: ATG_HNF6_CIS: Attagene CIS-FACTORIAL HepG2 Assay for human Hepatocyte Nuclear Factor 6 (HNF6) (AID 2282952). As to conditions: HepG2 Attagene cis-factorial HNF6 reporter transcription; actives raise or lower the signal. The gist of the method:
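First, HepG2 cells were transfected with the multiplexed cis reporter library and dosed with chemical for 24 h. Next, RNA was reverse-transcribed, PCR-amplified and fluorescently labelled. Finally, HpaI-digested fragments were read by capillary electrophoresis.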

Assay [15] addresses Heat shock factor protein 1 (Homo sapiens) (UniProt Q00613). The experiment in a line: ATG_HSE_CIS: Attagene CIS-FACTORIAL HepG2 Assay for human Heat Shock Transcription Factor 1 (HSE) (AID 2282953). As to conditions: HepG2 HSE cis-reporter, Attagene RNA transcription; actives raise or lower the signal. The method in brief:
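Liver-derived HepG2 cells carry transiently introduced multiple reporter units governed by cis promoters. Reporter RNA measured 24 h post-dose through reverse transcription, PCR amplification, fluorescent labelling and capillary electrophoresis, normalised to DMSO.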

Assay [16] in a line: ATG_MRE_CIS: Attagene CIS-FACTORIAL HepG2 Assay for human Metal Responsive Element (MRE) (AID 2282954). As to conditions: HepG2 MRE cis-reporter transcription, Attagene multiplex; actives raise or lower the signal. The gist of the method:
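RT-PCR/capillary electrophoresis readout of reporter mRNA, 24 h post-dosing, in HepG2 cells transfected with multiplexed cis-regulated reporter constructs. Gain or loss of signal fitted bidirectionally against DMSO baseline.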

Assay [17] in a line: ATG_PBREM_CIS: Attagene CIS-FACTORIAL HepG2 Assay for human Phenobarbital-responsive Enhancer Module (PBREM) (AID 2282955). As to conditions: HepG2 PBREM cis-reporter, Attagene multiplexed transcription; actives raise or lower the signal. The gist of the method:
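Endogenous transcription factor activity was read from reporter transcripts in transiently transfected human HepG2 liver cells after 24 h dosing. RT-PCR products were fluorescently labelled, HpaI-cut and sized by capillary electrophoresis; activity fitted bidirectionally against DMSO baseline.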

Assay [18] has as its target Paired box protein Pax-6 (Homo sapiens) (UniProt P26367). Briefly: ATG_Pax6_CIS: Attagene CIS-FACTORIAL HepG2 Assay for human Paired Box 6 (PAX6) (AID 2282956). The conditions noted are these: HepG2 CIS-FACTORIAL PAX6 reporter transcription, RNA readout; actives raise or lower the signal. The gist of the method:
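Read-out is reporter transcript level, measured by RT-PCR with fluorescent primer extension and capillary electrophoresis after 24 h dosing of transfected HepG2 cells. Activity in either direction fitted relative to DMSO control.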

The target in assay [19] is Bile acid receptor (Homo sapiens) (UniProt Q96RI1). The experiment in a line: ATG_IR1_CIS: Attagene CIS-FACTORIAL HepG2 Assay for human Nuclear Receptor Subfamily 1 Group H Member 4 (NR1H4), IR1 submotif (AID 2282946). The conditions noted are these: IR1 reporter transcription, actives raise or lower the signal. The method in brief: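 Fluorescence of capillary-separated, HpaI-digested RT-PCR reporter products gave IR1-element mRNA induction in HepG2 cells 24 h after dosing. Endogenous transcription factors drove the cis-regulated reporters; activity was fitted bidirectionally against DMSO.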
Sequence of Bile acid receptor (Homo sapiens) (Q96RI1 whole entry, looked up): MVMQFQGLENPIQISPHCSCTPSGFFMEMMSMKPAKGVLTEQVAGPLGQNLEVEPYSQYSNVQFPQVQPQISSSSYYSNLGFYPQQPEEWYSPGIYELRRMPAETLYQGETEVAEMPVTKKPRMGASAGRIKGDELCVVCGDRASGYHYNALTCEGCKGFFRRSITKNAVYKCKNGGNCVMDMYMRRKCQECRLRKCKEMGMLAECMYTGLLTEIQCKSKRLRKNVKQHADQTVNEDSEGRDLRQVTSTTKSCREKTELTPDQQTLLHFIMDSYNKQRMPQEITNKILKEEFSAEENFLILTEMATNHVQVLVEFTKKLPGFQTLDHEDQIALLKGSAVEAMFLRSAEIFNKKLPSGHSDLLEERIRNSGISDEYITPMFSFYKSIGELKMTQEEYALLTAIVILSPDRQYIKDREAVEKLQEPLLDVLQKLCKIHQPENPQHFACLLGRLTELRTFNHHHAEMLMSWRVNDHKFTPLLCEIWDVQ

Assay [20] can be described thus: ATG_ISRE_CIS: Attagene CIS-FACTORIAL HepG2 Assay for human Interferon Regulatory Factor 1 (IRF1) binding to an Interferon-Stimulated Response Element (ISRE) (AID 2282948). As to conditions: HepG2 ISRE cis-reporter (Attagene), mRNA transcription readout; actives raise or lower the signal. The gist of the method:
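Endogenous transcription factor activity read as reporter transcript abundance via RT-PCR and capillary electrophoresis. HepG2 cells transiently transfected, 24 h chemical exposure. Gain or loss fitted against DMSO baseline.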

Sequence of Hepatocyte nuclear factor 3-beta (Homo sapiens) (Q9Y261 whole entry, looked up): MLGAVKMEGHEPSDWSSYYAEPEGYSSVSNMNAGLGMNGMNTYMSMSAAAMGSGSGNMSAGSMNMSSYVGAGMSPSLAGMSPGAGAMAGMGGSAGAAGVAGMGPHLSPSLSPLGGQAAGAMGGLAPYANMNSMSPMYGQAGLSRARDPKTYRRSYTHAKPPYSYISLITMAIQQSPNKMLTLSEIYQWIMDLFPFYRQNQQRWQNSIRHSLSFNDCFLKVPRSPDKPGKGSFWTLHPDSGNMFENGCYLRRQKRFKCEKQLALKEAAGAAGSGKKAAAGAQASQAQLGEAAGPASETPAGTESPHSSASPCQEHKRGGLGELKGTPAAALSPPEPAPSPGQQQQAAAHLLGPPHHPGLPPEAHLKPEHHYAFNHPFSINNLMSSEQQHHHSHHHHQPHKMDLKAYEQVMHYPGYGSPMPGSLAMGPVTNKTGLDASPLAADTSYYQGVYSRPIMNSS
Sequence of Paired box protein Pax-6 (Homo sapiens) (P26367 whole entry, looked up): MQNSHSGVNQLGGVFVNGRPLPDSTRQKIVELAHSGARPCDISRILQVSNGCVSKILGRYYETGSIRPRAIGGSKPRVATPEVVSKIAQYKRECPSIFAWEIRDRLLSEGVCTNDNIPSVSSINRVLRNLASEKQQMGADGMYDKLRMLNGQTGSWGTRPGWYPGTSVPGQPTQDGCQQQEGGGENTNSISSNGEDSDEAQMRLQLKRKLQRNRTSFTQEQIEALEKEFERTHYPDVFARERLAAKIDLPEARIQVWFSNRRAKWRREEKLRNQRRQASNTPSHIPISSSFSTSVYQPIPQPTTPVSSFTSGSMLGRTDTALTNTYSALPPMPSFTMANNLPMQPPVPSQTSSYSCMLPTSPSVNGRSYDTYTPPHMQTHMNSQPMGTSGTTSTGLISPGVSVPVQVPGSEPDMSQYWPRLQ
Sequence of Hepatocyte nuclear factor 6 (Homo sapiens) (Q9UBC0 whole entry, looked up, the tested form may be a part): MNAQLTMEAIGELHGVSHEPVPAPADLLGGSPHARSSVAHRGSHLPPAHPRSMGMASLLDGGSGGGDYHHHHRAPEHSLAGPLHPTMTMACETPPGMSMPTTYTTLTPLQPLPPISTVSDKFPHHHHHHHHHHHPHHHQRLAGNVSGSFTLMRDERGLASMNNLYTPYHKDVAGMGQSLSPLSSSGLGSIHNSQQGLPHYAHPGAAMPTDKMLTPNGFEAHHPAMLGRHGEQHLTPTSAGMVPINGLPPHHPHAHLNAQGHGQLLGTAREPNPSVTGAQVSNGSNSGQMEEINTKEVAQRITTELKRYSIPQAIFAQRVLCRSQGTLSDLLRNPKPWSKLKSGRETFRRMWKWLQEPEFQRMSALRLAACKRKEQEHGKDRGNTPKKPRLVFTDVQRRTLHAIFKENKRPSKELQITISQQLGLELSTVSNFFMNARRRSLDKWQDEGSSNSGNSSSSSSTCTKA
Sequence of Heat shock factor protein 1 (Homo sapiens) (Q00613 whole entry, looked up): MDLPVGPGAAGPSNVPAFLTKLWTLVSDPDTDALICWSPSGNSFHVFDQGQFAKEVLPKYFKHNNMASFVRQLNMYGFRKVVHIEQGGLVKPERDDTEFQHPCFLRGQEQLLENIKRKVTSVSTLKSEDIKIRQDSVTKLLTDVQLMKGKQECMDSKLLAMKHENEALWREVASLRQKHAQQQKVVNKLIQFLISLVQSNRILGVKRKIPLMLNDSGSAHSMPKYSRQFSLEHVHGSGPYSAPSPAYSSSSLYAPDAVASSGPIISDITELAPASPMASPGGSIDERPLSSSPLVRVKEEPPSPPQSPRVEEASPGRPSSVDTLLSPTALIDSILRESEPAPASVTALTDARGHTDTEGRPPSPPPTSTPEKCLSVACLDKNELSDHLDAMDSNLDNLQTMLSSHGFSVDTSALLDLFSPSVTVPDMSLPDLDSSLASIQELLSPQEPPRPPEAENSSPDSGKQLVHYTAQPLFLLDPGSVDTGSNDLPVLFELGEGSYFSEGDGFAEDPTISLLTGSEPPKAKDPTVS
Sequence of Hypoxia-inducible factor 1-alpha (Homo sapiens) (Q16665 whole entry, looked up): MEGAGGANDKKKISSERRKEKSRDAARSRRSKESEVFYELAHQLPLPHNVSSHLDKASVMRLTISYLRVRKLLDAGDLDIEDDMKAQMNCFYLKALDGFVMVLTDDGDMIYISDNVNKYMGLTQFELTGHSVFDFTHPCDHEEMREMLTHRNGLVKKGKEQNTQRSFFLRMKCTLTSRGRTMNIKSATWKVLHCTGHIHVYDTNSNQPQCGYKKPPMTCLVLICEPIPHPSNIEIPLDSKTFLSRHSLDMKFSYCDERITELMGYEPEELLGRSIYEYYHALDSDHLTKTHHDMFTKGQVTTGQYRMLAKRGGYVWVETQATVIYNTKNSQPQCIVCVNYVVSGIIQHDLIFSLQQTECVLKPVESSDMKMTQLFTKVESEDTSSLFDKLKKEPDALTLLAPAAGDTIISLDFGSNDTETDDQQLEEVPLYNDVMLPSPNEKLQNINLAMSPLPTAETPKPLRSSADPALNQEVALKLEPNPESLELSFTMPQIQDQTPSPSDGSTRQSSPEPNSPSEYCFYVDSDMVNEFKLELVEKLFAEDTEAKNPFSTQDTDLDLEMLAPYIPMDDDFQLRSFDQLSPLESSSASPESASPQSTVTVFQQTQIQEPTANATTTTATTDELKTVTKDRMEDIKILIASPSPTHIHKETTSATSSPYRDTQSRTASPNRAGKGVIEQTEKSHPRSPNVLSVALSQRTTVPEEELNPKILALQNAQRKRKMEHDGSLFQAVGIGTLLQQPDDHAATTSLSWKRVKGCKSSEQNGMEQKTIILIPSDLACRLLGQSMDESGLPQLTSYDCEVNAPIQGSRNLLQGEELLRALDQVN

Regarding `CCN(CCO)CCO`, the result in assay [1], in assay [2], in assay [3], in assay [4], in [5] and in assay [6] was inactive. Further, the compound was classed as inactive in assay [7], in [8], in assay [9], in assay [10], in [11] and in [12]. Also, the outcome in assay [13], in [14], in assay [15], in assay [16], in assay [17] and in assay [18] was inactive.

Consider `CCOP(=S)(OCC)SCSc1cc(Cl)ccc1Cl`, for which the outcome in [1], in assay [2], in assay [3], in [4], in [5] and in assay [6] was inactive. Also, the compound was classed as inactive in assay [7], in assay [8], in assay [9], in assay [10], in [11] and in assay [13]. Besides, the outcome in assay [14], in assay [16], in assay [17] and in assay [18] was inactive.

For `Oc1cccc(-c2ccccc2)c1`, the compound was classed as inactive in assay [1], in [2], in [3], in assay [5], in assay [6] and in assay [9]. For the same compound, the call in assay [19], in assay [10], in assay [20], in assay [11], in assay [12] and in assay [13] was inactive. For the same compound, the call in [14], in assay [15], in [16], in assay [17] and in [18] was inactive. In addition, the AC50 in [4] was 6.35 µM (active).

As to `CCCCN(CCCC)C(=S)S`, the compound was classed as inactive in assay [1], in [3], in assay [4], in assay [5], in [7] and in assay [8]. Also, the compound was classed as inactive in assay [10], in assay [11] and in assay [12]. Also, the AC50 is 110 µM (active) in [2]; 140 µM (active) in assay [9]; 126 µM (active) in assay [20]; 100 µM (active) in assay [13]; 100 µM (active) in assay [14]; 47.9 µM (active) in assay [15]. The AC50 in assay [16] is 112 µM (active); in assay [18], 100 µM (active).
